Records with an inconclusive call do not appear. A structure can be active in one record and inactive in another. Calls of active or inactive are those of the source. The calls were made as follows, unless noted: active = hit-call score of the fitted dose curve at least 0.9, where 1 is the maximum; inactive = score below 0.9.
Legend:
[1] = target: Oxysterols receptor LXR-beta (Homo sapiens) (UniProt P55055); experiment: ATG_LXRb_TRANS: Attagene TRANS-FACTORIAL HepG2 Assay for human Liver X Receptor beta (LXRb) (AID 2282981; active = hit-call score of the fitted dose curve at least 0.9, where 1 is the maximum); conditions: HepG2 Attagene TRANS GAL4-LXRb reporter, mRNA
Oxysterols receptor LXR-beta (Homo sapiens), sequence (P55055 whole entry, looked up, the tested form may be a part): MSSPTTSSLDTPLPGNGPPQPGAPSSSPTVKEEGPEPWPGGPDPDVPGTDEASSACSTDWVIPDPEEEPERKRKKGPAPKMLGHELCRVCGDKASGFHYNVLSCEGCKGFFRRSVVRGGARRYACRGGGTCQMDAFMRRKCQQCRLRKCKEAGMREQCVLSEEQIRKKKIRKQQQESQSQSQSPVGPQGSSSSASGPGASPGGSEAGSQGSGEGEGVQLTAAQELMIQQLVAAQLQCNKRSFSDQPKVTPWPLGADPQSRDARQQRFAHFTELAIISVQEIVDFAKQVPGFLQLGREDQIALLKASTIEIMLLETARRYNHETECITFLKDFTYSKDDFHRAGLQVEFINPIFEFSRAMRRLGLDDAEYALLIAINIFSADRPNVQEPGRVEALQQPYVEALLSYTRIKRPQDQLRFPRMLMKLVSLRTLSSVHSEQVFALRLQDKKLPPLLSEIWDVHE
Outline: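 Gain-of-signal mRNA reporter endpoint, DMSO as negative control. Transiently transfected HepG2 cells carrying the NR-Gal4 chimera and GAL4-UAS reporter units were treated 24 h; transcripts quantified by RT-PCR and capillary electrophoresis fluorescence.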

[2] = target: Hepatocyte nuclear factor 4-alpha (Homo sapiens) (UniProt P41235); experiment: ATG_HNF4a_TRANS: Attagene TRANS-FACTORIAL HepG2 Assay for human Hepatocyte Nuclear Factor 4 alpha (HNF4a) (AID 2282982; active = hit-call score of the fitted dose curve at least 0.9, where 1 is the maximum); conditions: HepG2 HNF4a transactivation reporter, mRNA readout
Hepatocyte nuclear factor 4-alpha (Homo sapiens), sequence (P41235 whole entry, looked up, the tested form may be a part): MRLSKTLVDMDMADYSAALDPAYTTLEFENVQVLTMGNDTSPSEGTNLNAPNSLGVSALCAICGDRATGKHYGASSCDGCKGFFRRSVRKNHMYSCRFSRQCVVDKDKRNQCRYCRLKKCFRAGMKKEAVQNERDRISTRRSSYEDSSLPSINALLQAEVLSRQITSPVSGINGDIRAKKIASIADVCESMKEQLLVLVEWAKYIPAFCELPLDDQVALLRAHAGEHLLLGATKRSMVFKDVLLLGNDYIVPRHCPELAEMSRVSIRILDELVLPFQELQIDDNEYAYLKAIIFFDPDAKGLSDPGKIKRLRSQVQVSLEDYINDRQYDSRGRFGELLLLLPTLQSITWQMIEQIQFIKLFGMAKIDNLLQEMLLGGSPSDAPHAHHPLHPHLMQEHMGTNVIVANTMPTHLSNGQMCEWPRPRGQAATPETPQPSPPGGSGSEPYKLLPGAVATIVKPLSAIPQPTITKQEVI
Outline: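 Gain-of-signal mRNA induction, relative to DMSO vehicle, was read after 24 h compound treatment of HepG2 cells bearing transfected GAL4-UAS reporters. Detection used RT-PCR, 6-FAM primer extension and capillary electrophoresis.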

[3] = target: Transcriptional activator Myb (Homo sapiens) (UniProt P10242); experiment: ATG_Myb_CIS: Attagene CIS-FACTORIAL HepG2 Assay for human Myeloblastosis (Myb) Proto-Oncogene Transcription Factor (AID 2282986); conditions: HepG2 Attagene CIS-FACTORIAL Myb reporter transcription; actives raise or lower the signal
Transcriptional activator Myb (Homo sapiens), sequence (P10242 whole entry, looked up): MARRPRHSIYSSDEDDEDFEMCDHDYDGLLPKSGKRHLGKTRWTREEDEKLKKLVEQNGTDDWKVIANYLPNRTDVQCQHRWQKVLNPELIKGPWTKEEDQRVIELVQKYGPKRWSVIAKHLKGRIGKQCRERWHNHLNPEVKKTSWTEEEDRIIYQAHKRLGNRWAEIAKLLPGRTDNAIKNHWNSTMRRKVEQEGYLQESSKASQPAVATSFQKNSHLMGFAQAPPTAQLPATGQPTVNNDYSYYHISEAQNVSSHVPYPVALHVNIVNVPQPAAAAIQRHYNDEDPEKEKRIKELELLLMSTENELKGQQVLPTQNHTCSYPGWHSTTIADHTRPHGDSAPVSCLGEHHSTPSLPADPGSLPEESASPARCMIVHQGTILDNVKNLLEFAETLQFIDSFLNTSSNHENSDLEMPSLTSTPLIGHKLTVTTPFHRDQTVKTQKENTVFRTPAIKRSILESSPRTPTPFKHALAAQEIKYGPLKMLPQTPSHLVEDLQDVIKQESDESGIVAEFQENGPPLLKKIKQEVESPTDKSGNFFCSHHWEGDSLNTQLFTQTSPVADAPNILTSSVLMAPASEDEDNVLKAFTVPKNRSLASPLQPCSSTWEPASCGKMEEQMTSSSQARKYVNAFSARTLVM
Outline: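 Reporter mRNA is quantified by RT-PCR and capillary electrophoresis 24 h after dosing HepG2 cells transfected with cis-regulated reporter units, which track endogenous transcription factor activity. Gain and loss of signal are fitted versus DMSO baseline.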

[4] = target: Nuclear respiratory factor 1 (Homo sapiens) (UniProt Q16656); experiment: ATG_NRF1_CIS: Attagene CIS-FACTORIAL HepG2 Assay for human Nuclear Respiratory Factor 1 (NRF1) Orphan Gene (AID 2282987); conditions: HepG2 NRF1 cis-element reporter, Attagene multiplex; actives raise or lower the signal
Nuclear respiratory factor 1 (Homo sapiens), sequence (Q16656 whole entry, looked up): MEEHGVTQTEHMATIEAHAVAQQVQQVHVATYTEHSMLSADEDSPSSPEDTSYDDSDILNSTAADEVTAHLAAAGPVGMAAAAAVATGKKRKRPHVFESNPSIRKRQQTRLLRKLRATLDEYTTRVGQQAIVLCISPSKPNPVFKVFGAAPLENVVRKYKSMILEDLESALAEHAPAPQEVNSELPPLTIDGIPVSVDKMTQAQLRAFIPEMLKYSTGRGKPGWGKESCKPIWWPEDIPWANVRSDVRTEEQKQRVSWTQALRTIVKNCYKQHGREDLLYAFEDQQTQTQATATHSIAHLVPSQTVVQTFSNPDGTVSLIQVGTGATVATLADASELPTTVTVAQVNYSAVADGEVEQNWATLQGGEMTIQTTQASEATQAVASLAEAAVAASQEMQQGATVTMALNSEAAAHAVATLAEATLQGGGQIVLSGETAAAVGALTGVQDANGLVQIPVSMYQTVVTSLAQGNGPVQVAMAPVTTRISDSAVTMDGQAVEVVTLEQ
Outline: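 Endogenous NRF1-driven reporter transcription in transfected HepG2 cells after 24 h treatment. Readout: RT-PCR products, 6-FAM labelled and resolved by capillary electrophoresis; changes fitted both directions relative to DMSO.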

[5] = ATG_NFI_CIS: Attagene CIS-FACTORIAL HepG2 Assay for human Nuclear Factor I (NFI) (AID 2282989); conditions: HepG2 cis-regulatory reporter, NFI response element transcription; actives raise or lower the signal
Outline: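 Reporter transcription driven by endogenous transcription factors in HepG2 cells; 24 h treatment. Quantitation by labelled RT-PCR fragments on capillary electrophoresis, gain- or loss-of-signal relative to DMSO.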

[6] = ATG_NF_kB_CIS: Attagene CIS-FACTORIAL HepG2 Assay for human Nuclear Factor Kappa B (NF-kB) (AID 2282991); conditions: HepG2 Attagene cis-factorial NF-kB reporter mRNA; actives raise or lower the signal
Outline: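 Readout is reporter transcript level, gain or loss versus DMSO, measured 24 h post-dose via RT-PCR, fluorescent labelling and capillary electrophoresis. Human HepG2 liver cells carried transiently transfected CIS reporter constructs reflecting endogenous factors.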

[7] = ATG_NRF2_ARE_CIS: Attagene CIS-FACTORIAL HepG2 Assay for human Nuclear Factor Erythroid 2 Related Factor 2 (NFR2) response to Antioxidant Response Elements (ARE) (AID 2282992); conditions: HepG2 Attagene ARE/NRF2 reporter, transcription factor activity; actives raise or lower the signal;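 as to AC50: reporter mRNA level measured by RT-PCR and capillary electrophoresis fluorescence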
Outline: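 Cis-factorial assay: transfected HepG2 reporter library, 24 h dosing, mRNA readout via RT-PCR/CE; DMSO-referenced bidirectional analysis.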

[8] = ATG_Oct_MLP_CIS: Attagene CIS-FACTORIAL HepG2 Assay for human Octamer-Binding Transcription Factor (Oct) (AID 2282993); conditions: HepG2 Attagene cis-factorial Oct reporter, mRNA; actives raise or lower the signal
Outline: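 Transfected HepG2 cells, 24 h treatment. Reporter mRNA quantified by RT-PCR–capillary electrophoresis; bidirectional fitting against DMSO.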

[9] = target: Oxysterols receptor LXR-alpha (Homo sapiens) (UniProt Q13133); experiment: ATG_LXRa_TRANS: Attagene TRANS-FACTORIAL HepG2 Assay for human Liver X Receptor alpha (LXRa) (AID 2282980; active = hit-call score of the fitted dose curve at least 0.9, where 1 is the maximum); conditions: HepG2 Attagene TRANS reporter, LXRa transactivation
Oxysterols receptor LXR-alpha (Homo sapiens), sequence (Q13133 whole entry, looked up, the tested form may be a part): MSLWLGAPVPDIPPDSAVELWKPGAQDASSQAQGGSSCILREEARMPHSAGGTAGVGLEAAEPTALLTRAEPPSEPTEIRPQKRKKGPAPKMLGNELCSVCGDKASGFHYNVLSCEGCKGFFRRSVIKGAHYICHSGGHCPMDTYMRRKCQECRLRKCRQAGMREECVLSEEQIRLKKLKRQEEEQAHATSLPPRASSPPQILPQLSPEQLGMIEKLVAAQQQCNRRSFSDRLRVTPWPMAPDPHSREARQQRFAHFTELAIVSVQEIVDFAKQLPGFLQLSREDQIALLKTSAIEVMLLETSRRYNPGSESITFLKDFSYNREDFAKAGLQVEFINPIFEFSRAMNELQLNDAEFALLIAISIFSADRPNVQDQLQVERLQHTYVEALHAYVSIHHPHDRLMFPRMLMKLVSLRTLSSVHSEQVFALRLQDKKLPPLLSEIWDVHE
Outline: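 HepG2 cells were transiently transfected with multiplexed reporter units driven by chimeric LXRa–GAL4 fusion proteins, then dosed for 24 h. Reporter mRNA was quantified by RT-PCR, fluorescent labelling and capillary electrophoresis; gain of signal fitted against DMSO baseline.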

[10] = ATG_M_32_TRANS: Attagene TRANS-FACTORIAL HepG2 Assay for M32 Transcription Factor (Internal Marker) (AID 2282984; active = hit-call score of the fitted dose curve at least 0.9, where 1 is the maximum); conditions: HepG2 Attagene TRANS M32 internal marker reporter
Outline: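 Capillary electrophoresis of 6-FAM-labelled reporter fragments gives the signal; data fitted for gain over DMSO negative control. Source: HepG2 cells bearing transient multiple reporter transcription units, 24 h exposure.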

[11] = ATG_M_06_TRANS: Attagene TRANS-FACTORIAL HepG2 Assay for M06 Transcription Factor (Internal Marker) (AID 2282983; active = hit-call score of the fitted dose curve at least 0.9, where 1 is the maximum); conditions: HepG2 Attagene TRANS M06 internal marker reporter
Outline: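 HepG2 cells transiently transfected with multiplexed GAL4-UAS reporter transcription units; after 24 h compound exposure, reporter mRNA measured by RT-PCR, FAM-labelled primer extension, HpaI digestion and capillary electrophoresis. Gain-of-signal fitted versus DMSO baseline; background control readout.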

[12] = target: Nuclear receptor subfamily 4 group A member 2 (Homo sapiens) (UniProt P43354); experiment: ATG_NURR1_TRANS: Attagene TRANS-FACTORIAL HepG2 Assay for human Nuclear Receptor Related Protein 1 (NURR1) (AID 2282985; active = hit-call score of the fitted dose curve at least 0.9, where 1 is the maximum); conditions: HepG2 Attagene TRANS reporter, mRNA readout
Nuclear receptor subfamily 4 group A member 2 (Homo sapiens), sequence (P43354 whole entry, looked up): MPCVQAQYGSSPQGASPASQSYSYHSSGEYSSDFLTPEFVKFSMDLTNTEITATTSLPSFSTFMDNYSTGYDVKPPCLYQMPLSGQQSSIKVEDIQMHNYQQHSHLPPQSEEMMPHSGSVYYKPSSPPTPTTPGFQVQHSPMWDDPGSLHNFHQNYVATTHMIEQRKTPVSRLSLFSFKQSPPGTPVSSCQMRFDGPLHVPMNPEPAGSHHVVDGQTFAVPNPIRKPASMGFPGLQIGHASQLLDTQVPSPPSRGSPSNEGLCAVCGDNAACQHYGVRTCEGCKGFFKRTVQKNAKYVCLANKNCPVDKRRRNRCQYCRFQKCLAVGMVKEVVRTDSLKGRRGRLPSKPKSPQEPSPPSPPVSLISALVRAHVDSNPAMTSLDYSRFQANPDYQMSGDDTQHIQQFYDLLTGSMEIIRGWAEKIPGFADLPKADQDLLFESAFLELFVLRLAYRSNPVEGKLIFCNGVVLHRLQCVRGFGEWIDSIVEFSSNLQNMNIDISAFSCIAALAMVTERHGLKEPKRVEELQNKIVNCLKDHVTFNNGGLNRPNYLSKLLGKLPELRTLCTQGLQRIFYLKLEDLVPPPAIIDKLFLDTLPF
Outline: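 HepG2 / transient MRTU transfection / 24 h compound exposure / RT-PCR + CE fluorescence of reporter mRNA / gain-of-signal vs DMSO.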

[13] = target: Myc proto-oncogene protein (Homo sapiens) (UniProt P01106); experiment: ATG_Myc_CIS: Attagene CIS-FACTORIAL HepG2 Assay for human Myelocytomatosis (Myc) Proto-Oncogene Transcription Factor (AID 2282990); conditions: HepG2, Attagene cis-reporter transcription factor activity; actives raise or lower the signal
Myc proto-oncogene protein (Homo sapiens), sequence (P01106 whole entry, looked up): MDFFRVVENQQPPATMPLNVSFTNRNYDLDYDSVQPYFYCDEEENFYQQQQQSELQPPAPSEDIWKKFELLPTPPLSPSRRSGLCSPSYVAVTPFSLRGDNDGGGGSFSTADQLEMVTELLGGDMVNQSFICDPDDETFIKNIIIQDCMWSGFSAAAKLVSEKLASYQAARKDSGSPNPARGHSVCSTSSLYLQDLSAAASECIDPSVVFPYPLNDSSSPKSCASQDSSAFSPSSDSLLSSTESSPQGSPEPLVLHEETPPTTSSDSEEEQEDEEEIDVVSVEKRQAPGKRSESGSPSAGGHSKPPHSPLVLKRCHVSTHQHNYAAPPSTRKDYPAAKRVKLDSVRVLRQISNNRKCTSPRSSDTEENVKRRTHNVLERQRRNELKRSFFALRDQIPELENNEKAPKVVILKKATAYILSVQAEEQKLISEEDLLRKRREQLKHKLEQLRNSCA
Outline: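 Transiently transfected HepG2 cells bearing cis-promoter reporter units for endogenous transcription factors; 24 h exposure. Reporter mRNA measured by RT-PCR, 6-FAM primer extension, HpaI cut and capillary electrophoresis; bidirectional fit relative to DMSO.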

[14] = target: Cellular tumor antigen p53 (Homo sapiens) (UniProt P04637); experiment: ATG_p53_CIS: Attagene CIS-FACTORIAL HepG2 Assay for human p53 Transcription Factor (AID 2282994); conditions: HepG2 p53 cis-element reporter, Attagene mRNA; actives raise or lower the signal
Cellular tumor antigen p53 (Homo sapiens), sequence (P04637 whole entry, looked up): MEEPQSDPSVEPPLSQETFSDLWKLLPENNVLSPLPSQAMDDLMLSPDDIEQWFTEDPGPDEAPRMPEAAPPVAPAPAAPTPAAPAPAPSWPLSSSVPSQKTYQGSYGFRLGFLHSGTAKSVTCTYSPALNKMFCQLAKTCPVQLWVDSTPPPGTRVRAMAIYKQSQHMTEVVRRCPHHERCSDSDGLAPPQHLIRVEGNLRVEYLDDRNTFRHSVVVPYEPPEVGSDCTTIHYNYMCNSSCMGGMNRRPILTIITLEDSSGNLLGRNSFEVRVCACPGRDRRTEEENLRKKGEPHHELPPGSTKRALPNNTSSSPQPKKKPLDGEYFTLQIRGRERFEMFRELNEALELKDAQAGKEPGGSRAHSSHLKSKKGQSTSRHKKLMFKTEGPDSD
Outline: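 Using HepG2 hepatoma cells carrying cis-acting multiplexed reporters, mRNA induction is detected after a 24 h exposure. Gain- and loss-of-signal responses are fitted relative to DMSO-treated cells.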

[15] = BSK_3C_TissueFactor: BioMAP Diversity Plus: 3C Assay for Tissue Factor Biomarker Activity (AID 2282997); conditions: BioMAP 3C HUVEC, tissue factor biomarker readout; actives raise or lower the signal
Outline: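 Primary human umbilical vein endothelial cells in the 3C system were exposed to test chemical for 24 h, then Tissue Factor measured by ELISA. Activity was fitted bidirectionally against DMSO as negative control and baseline.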

[16] = BSK_3C_uPAR: BioMAP Diversity Plus: 3C Assay for Urokinase-type plasminogen activator receptor (uPAR) Biomarker Activity (AID 2282998); conditions: BioMAP 3C HUVEC, uPAR biomarker ELISA; actives raise or lower the signal
Outline: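 Readout: ELISA for surface uPAR. System: human umbilical vein endothelial primary cells, 24 h after chemical exposure. Analysis: bidirectional fit, DMSO baseline.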

[17] = BSK_3C_VCAM1: BioMAP Diversity Plus: 3C Assay for Vascular cell adhesion molecule 1 (VCAM1) Biomarker Activity (AID 2282999); conditions: BioMAP 3C HUVEC, VCAM1 ELISA, cytokine-stimulated; actives raise or lower the signal
Outline: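 Human umbilical vein endothelial cells (3C system), biomarker read by ELISA 24 h after dosing; bidirectional fit against DMSO baseline. Cytotoxicity tracked by SRB total-protein staining in parallel cultures at biomarker time.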

Measured: AC50

CCCCOCC(C)OCC(C)O (centres undefined)
inactive: [1] | [2] | [3] | [4] | [5] | [6] | [7] | [8]

CCCC1CCOC(C)S1 (centres undefined)
inactive: [9] | [10] | [3] | [4] | [5] | [6] | [7] | [8]

N#CCCNCCC#N
not listed: [6] | [9] | [14] | [15] | [16] | [17]
inactive: all other assays above

NCCN1CCNCC1
not listed: [2] | [9] | [15] | [16] | [17]
inactive: all other assays above

O=C(O)C(F)(F)OC(F)(F)C(F)(F)OC(F)(F)C(F)(F)C(F)(F)C(F)(F)F
inactive: [15] | [16] | [17]
active: [16] 38.7 µM

CC/C=C\CCCCO
not listed: [1] | [9] | [11] | [15] | [16] | [17]
inactive: all other assays above

CC(=O)OC(C)(C)C1CC=C(C)CC1 (centres undefined)
active: [15] 29.8 µM | [16] 32.3 µM
not listed: [1] | [2] | [6] | [9] | [11]
inactive: all other assays above

CCCCCCCCCC(=O)OCC
active: [15] 28.7 µM | [16] 29.1 µM | [17] 32.5 µM
inactive: [11] | [12] | [3] | [5] | [7] | [8] | [14]

CCC(C)C1CCCCC1=O (centres undefined)
inactive: [11] | [10] | [12] | [3] | [5] | [13] | [6] | [7] | [8]

C[N+](C)(C)CCO
active: [7] 101 µM
inactive: [2] | [3] | [5] | [8]

O=S(=O)(O)C(F)(F)C(F)(F)OC(F)(F)C(F)(F)F
inactive: [15] | [16] | [17]

CCCCCCCC1CCCC1=O (centres undefined)
active: [15] 33 µM | [16] 34.5 µM | [17] 35.8 µM
inactive: [11] | [12] | [3] | [5] | [13] | [7] | [8] | [14]

O=C(O)C(F)(F)C(F)(F)C(F)(F)C(F)(F)C(F)(F)C(F)(F)C(F)(F)C(F)F
inactive: [15] | [16] | [17]

c1ccc(Sc2ccccc2)cc1
active: [15] 33 µM | [16] 32 µM | [17] 39.1 µM
not listed: [1] | [2] | [9] | [10] | [14]
inactive: all other assays above

CCCCCCCCCCCCS
inactive: [3] | [4] | [5] | [13] | [6] | [8]
active: [7] 26.4 µM | [15] 30.7 µM | [16] 26.4 µM | [17] 20 µM
